We go through 39 molecules from PubChem BioAssay (NCI).

The panel holds about 83,000 compounds, 20% with a hit somewhere; the sample as a whole holds those more often.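 48-hour exposure, single concentration, 96-well plates; percent growth endpoint where 0 means no net growth. Active: below 10.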 Calls of active or inactive are those of the source.

The first assay concerns UACC-257 melanoma. Nature of the assay: NCI-60 one-dose screen, 48 h (100 = growth as untreated, 0 = no growth, -100 = all killed). To be noted: 10 µM unless noted.
As for `Cc1ccc(C(=O)NCCCNc2nccc(-n3ccc4cccnc43)n2)cc1`, the growth is 107% (inactive).
As for `N/C(=N\C(N)=N\c1nc2ccccc2s1)c1ccncc1`, the growth was 95.3% (inactive).
As for `COC(=O)c1nc(-c2ccccc2)oc1S(=O)(=O)N1CCN(c2cccc(Cl)c2)CC1`, the growth is 80.2% (inactive).
Turning to `CCCCCCCCC(C)OC(=O)c1nn(C(C)=O)c2ccccc12` (centres undefined), the growth is 99.7% (inactive).
Still for that read-out and setting: the value for `Cc1ccc(N2CCN(C(C)C(N)=O)CC2)cc1` (centres undefined) was 127% (inactive).
Still for that read-out and setting: the value for `COc1ccc(S(=O)(=O)NCCCNc2nccc(-c3c(-c4cccc([N+](=O)[O-])c4)nc4sccn34)n2)cc1` was 53% (inactive); that for `COc1ccc(-n2c(=S)sc3c(Cl)nc(C)nc32)c(OC)c1` was 77.9% (inactive); that for `N[C@@H]1CCN(C(=O)c2cc3cc(Cl)c(F)c(F)c3[nH]2)C1` was 99.7% (inactive).
Consider `C=C[C@@H]1C[C@@H]2Cc3cc(F)ccc3N1O2`, for which the growth is 93.8% (inactive).
For `CCCCN(CCCC)C(=O)CC`, the growth was 129% (inactive).
With `CC12CCC3C4(C)COC(c5ccco5)OC4CCC3(C)C1CC(C1=CCOC1=O)O2` (centres undefined), the growth is 110% (inactive).
Consider `CCCCN(CCCC)C(=N)c1ccnc2ccccc12`, for which the growth was 66.2% (inactive).
As for `C=C1C(=O)O[C@H]2[C@H]1CC/C(Cn1cc(CNC(=O)c3cc4ccccc4[nH]3)nn1)=C\CC[C@@]1(C)O[C@@H]21`, the growth is 61.7% (inactive).
As for `NC(=O)CCCN1C/C(=C\c2ccccc2)C(=O)c2ccccc21`, the growth is 87.5% (inactive).
On the same count and under the same terms, for `COc1cc(/C=C/C(=O)N2CCN(C(=O)/C=C/c3cc(OC)c(OC)c(OC)c3)CC2)cc(OC)c1OC` the value was 94.3% (inactive); for `COc1ccc(Nc2ncccc2C(=O)NCc2cn(Cc3cccc(Oc4ccccc4)c3)nn2)cc1`, 88.8% (inactive).
For the molecule `c1ccc(-c2nnc(-c3ccccn3)s2)nc1`, the growth was 96% (inactive).
Regarding `C=C1CCC2C(C)(CO)C(O)CCC2(C)C1CC(NCc1ccccc1)C1=CCOC1=O` (centres undefined), the growth is 102% (inactive).
Same read-out and setting: for `CCCCCCCCCCCC(=O)NCCC[N+](C)(C)CC(=O)[O-]` the value was 98.3% (inactive); for `CC(C)CSc1nc(NN)c(C#N)c(-c2ccc(F)cc2)n1`, 105% (inactive); for `O=c1[nH]c(-c2ccccc2)nc(CN2CCCCC2)c1O`, 113% (inactive).
The same measure, in the same setting: the value for `Cc1ccc(S(=O)(=O)Nc2c(Br)cc(Br)cc2C(N)=O)cc1` was 107% (inactive).
Same read-out and setting: for `Nc1nc(-c2ccccc2)c(CCCOc2ccc(NC(=O)CBr)cc2)c(=O)[nH]1` the value was 86.9% (inactive); for `Nc1cccc(-c2nc3sccn3c2-c2ccnc(NCCNS(=O)(=O)c3ccc(C(F)(F)F)cc3)n2)c1`, 65% (inactive).
Regarding `Cc1ccc(-c2nc(C#N)c(S(=O)(=O)n3nc(-c4ccccc4)cc3N)o2)cc1`, the growth was 92.1% (inactive).

In a further assay the test system is M14 melanoma. Described as above. As to conditions: 10 µM unless noted.
For the molecule `C/C=C(\C)C(C(=O)NC1CCCCC1)N(C(=O)C1CCc2cc(F)ccc2O1)c1ccc(Cl)cc1` (centres undefined), the growth is 103% (inactive).
Still for that read-out and setting: for `N=C(N)c1ccc(-c2cc(Cl)cc(Cl)c2)cn1` the value was 96.4% (inactive); for `COc1ccc(-c2cc(-c3ccccc3)nc(SCCCC(=O)NO)n2)cc1OC`, -4.14% (active).
The same measure, in the same setting: the value for `CCC(C)/C(=C\C#N)NCCCN/C(=C/C#N)C(C)CC` (centres undefined) was 96.1% (inactive); that for `CC1=C(C#N)C(=O)NC(C)C1` (centres undefined) was 96.2% (inactive); that for `COc1cccc(/C=C2\Oc3cc(OCCCN4CCCC4)ccc3C2=O)c1OC` was 91.5% (inactive).
Take `COc1cc(C2C3=C(COC3=O)Nc3cc4c(cc32)CCC4)cc2c1OCO2` (centres undefined): the growth was 12% (inactive).
On the same count and under the same terms, the value for `CCN(CC)c1ccc(/C=C2\Oc3ccc(O)c(I)c3C2=O)cc1` was 28.7% (inactive); that for `C=C(C)[C@@H]1CC[C@]2(C(=O)O)CC[C@]3(C)[C@H](CC[C@@H]4[C@@]5(C)C[C@@H](CC#Cc6ccc(C(F)(F)F)cc6)[C@H](O)C(C)(C)[C@@H]5CC[C@]43C)[C@@H]12` was -51.7% (active); that for `COc1ccc2c(c1)[nH]c(=O)c1c3cccc(F)c3cn21` was 40.4% (inactive).
The same measure, in the same setting: for `CCOC(=O)C1=C(C)NC(C)=C(C(=O)OCC)C1(C)C` the value was 109% (inactive).
Still for that read-out and setting: for `COc1cccc(/C=C/C(=O)Nc2cc(OC)c3c(c2)OCO3)c1` the value was 104% (inactive); for `COc1cccc(-c2nc3sccn3c2-c2ccnc(NCCCNS(=O)(=O)c3ccc(F)cc3)c2)c1`, 25.7% (inactive).
As to `COc1ccc(S(=O)(=O)Nc2cc(/C=C\c3cc(OC)c(OC)c(OC)c3)cc(OC)c2OC)cc1`, the growth was 15.9% (inactive).
Same read-out and setting: for `Cc1ccc(C(=O)NCCCNc2nccc(-n3ccc4cccnc43)n2)cc1` the value was 102% (inactive).
On to `N/C(=N\C(N)=N\c1nc2ccccc2s1)c1ccncc1`, for which the growth was 49.5% (inactive).
For the molecule `COC(=O)c1nc(-c2ccccc2)oc1S(=O)(=O)N1CCN(c2cccc(Cl)c2)CC1`, the growth was 86.9% (inactive).
On to `CCCCCCCCC(C)OC(=O)c1nn(C(C)=O)c2ccccc12` (centres undefined), for which the growth is 101% (inactive).
`Cc1ccc(N2CCN(C(C)C(N)=O)CC2)cc1` (centres undefined): the growth is 99.2% (inactive).
Still for that read-out and setting: for `COc1ccc(S(=O)(=O)NCCCNc2nccc(-c3c(-c4cccc([N+](=O)[O-])c4)nc4sccn34)n2)cc1` the value was 41.6% (inactive).
The same measure, in the same setting: the value for `COc1ccc(-n2c(=S)sc3c(Cl)nc(C)nc32)c(OC)c1` was -18.8% (active).
On the same count and under the same terms, for `N[C@@H]1CCN(C(=O)c2cc3cc(Cl)c(F)c(F)c3[nH]2)C1` the value was 89.8% (inactive); for `C=C[C@@H]1C[C@@H]2Cc3cc(F)ccc3N1O2`, 120% (inactive); for `CCCCN(CCCC)C(=O)CC`, 111% (inactive).
As to `CC12CCC3C4(C)COC(c5ccco5)OC4CCC3(C)C1CC(C1=CCOC1=O)O2` (centres undefined), the growth is 98.6% (inactive).
Consider `CCCCN(CCCC)C(=N)c1ccnc2ccccc12`, for which the growth was 110% (inactive).
Same read-out and setting: for `C=C1C(=O)O[C@H]2[C@H]1CC/C(Cn1cc(CNC(=O)c3cc4ccccc4[nH]3)nn1)=C\CC[C@@]1(C)O[C@@H]21` the value was 57.8% (inactive); for `NC(=O)CCCN1C/C(=C\c2ccccc2)C(=O)c2ccccc21`, 103% (inactive).
Still for that read-out and setting: the value for `COc1cc(/C=C/C(=O)N2CCN(C(=O)/C=C/c3cc(OC)c(OC)c(OC)c3)CC2)cc(OC)c1OC` was 97.1% (inactive); that for `COc1ccc(Nc2ncccc2C(=O)NCc2cn(Cc3cccc(Oc4ccccc4)c3)nn2)cc1` was 38.7% (inactive); that for `c1ccc(-c2nnc(-c3ccccn3)s2)nc1` was 82.8% (inactive).
Still for that read-out and setting: the value for `C=C1CCC2C(C)(CO)C(O)CCC2(C)C1CC(NCc1ccccc1)C1=CCOC1=O` (centres undefined) was 97.3% (inactive).
Turning to `CCCCCCCCCCCC(=O)NCCC[N+](C)(C)CC(=O)[O-]`, the growth was 98.6% (inactive).
Consider `CC(C)CSc1nc(NN)c(C#N)c(-c2ccc(F)cc2)n1`, for which the growth is 78.9% (inactive).
The same measure, in the same setting: the value for `O=c1[nH]c(-c2ccccc2)nc(CN2CCCCC2)c1O` was 108% (inactive); that for `Cc1ccc(S(=O)(=O)Nc2c(Br)cc(Br)cc2C(N)=O)cc1` was 94.5% (inactive).
Regarding `Nc1nc(-c2ccccc2)c(CCCOc2ccc(NC(=O)CBr)cc2)c(=O)[nH]1`, the growth was 104% (inactive).
On the same count and under the same terms, the value for `Nc1cccc(-c2nc3sccn3c2-c2ccnc(NCCNS(=O)(=O)c3ccc(C(F)(F)F)cc3)n2)c1` was 53.6% (inactive); that for `Cc1ccc(-c2nc(C#N)c(S(=O)(=O)n3nc(-c4ccccc4)cc3N)o2)cc1` was 83% (inactive).
